Rows were chosen to be rich in hits. Some 1.6% of all compounds tested hit in one or more screens of this group.
UBC9 SUMO inh: inhibitors of human SUMOylation (UBC9). P63279. HTRF SUMOylation assay, SAE1/SAE2 + UBC9, in vitro. inhibition, % at 35 µM. hit rate 0.36% among 290,000. AID 2006; in the data active = inhibition above about 50%, passing the limit was not always enough
Target sequence (P63279 whole entry, looked up): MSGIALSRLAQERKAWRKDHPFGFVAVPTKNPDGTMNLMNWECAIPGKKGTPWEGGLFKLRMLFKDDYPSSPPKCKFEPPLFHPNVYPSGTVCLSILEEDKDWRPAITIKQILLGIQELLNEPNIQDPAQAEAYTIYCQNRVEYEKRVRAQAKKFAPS
NSD2 HMT inh: blocks human histone methyltransferase NSD2 | NSD2 peptide methylation, AlphaScreen, 120 min | inhibition, % at 12.5 µM | hit rate 0.54% among 310,000 | AID 743445; in the data active = inhibition above about 50%
SIRT5 inh: inhibitors of human sirtuin-5 desuccinylase; Purified SirT5, succinyl-peptide AMC, trypsin-coupled fluorescence; inhibition, % at 15 µM; hit rate 1.1% among 330,000; AID 652115; in the data active = inhibition above about 15%
CASP6 VEID inh: inhibitors of human caspase-6; hit rate 0.53% among 350,000; purified caspase-6, Z-VEID-R110 cleavage fluorescence; AID 686996; inhibition, % at 12.5 µM;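 active = mean inhibition across replicates at least about 35%, with every replicate also reaching that limit, limit read from the data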;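 also: 0% = median of neutral control wells and 100% = no fluorescence left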
An asterisk follows results filed as active; · = no result given; ! = not confirmed by another sample.

SMILES	UBC9 SUMO inh	NSD2 HMT inh	SIRT5 inh	CASP6 VEID inh
COc1ccc2c([N+](=O)[O-])c(N3CCOCC3)[nH]c2c1	·	2	3	2
COc1ccc(S(=O)(=O)N(C)C[C@H]2OCCCC[C@H](C)Oc3ccc(NS(=O)(=O)c4ccc(C)cc4)cc3C(=O)N([C@@H](C)CO)C[C@@H]2C)cc1	·	·	22*	1
C/C=C/c1cnc2c(c1)C(=O)N([C@@H](C)CO)C[C@@H](C)[C@@H](CN(C)C(=O)NC1CCCCC1)O2	·	·	28*	3
COCC#Cc1cnc2c(c1)C(=O)N([C@@H](C)CO)C[C@@H](C)[C@@H](CN(C)C(=O)CCN1CCCCC1)O2	·	·	-3	0
O=C(O)CN1C(=O)/C(=C\c2ccc(OC(=O)c3ccco3)cc2)SC1=S	16	14	6	16
COc1ccc(C#Cc2ccc3c(c2)O[C@H](CN(C)S(=O)(=O)c2ccccc2F)[C@@H](C)CN([C@@H](C)CO)S3(=O)=O)cc1	·	·	15*	6
Clc1nccc(N2CCN(c3ccccc3Cl)CC2)n1	·	-1	18*	-1
CO[C@@H]1CN(C)C(=O)c2cc(NC(=O)c3nc4ccccc4s3)ccc2OC[C@H](C)NC[C@H]1C	·	·	·	-1
COCC(=O)N(C)C[C@H]1Oc2cc(-c3ccncc3)ccc2S(=O)(=O)N([C@H](C)CO)C[C@@H]1C	·	·	10	0
CCOC(=O)C1=C(c2ccccc2)N=c2sc(=Cc3cc(OC)c(OC)c(OC)c3)c(=O)n2C1c1cccs1 (configuration not stated)	·	·	16*	0
CCN(CC)c1ccc(S(=O)(=O)N2CCOCC2)cc1NC(=O)CN1CCN(Cc2ccccc2)CC1	8	5	29*	-2
COc1ccccc1NC(=O)CCCCCN1C(=O)c2cccc([N+](=O)[O-])c2C1=O	8	1	1	1
Cc1ccccc1-c1ccc([C@H]2[C@H](CO)N3CCCCN(S(=O)(=O)c4ccc(F)cc4)C[C@@H]23)cc1	·	·	21*	·
CCS(=O)(=O)N1CC2(CN(Cc3ccc4c(c3)OCO4)[C@@H](CO)c3c2c2ccc(OC)cc2n3C)C1	·	·	0	0
N#CCN1C(=S)N=C(Nc2cccc(Cl)c2)C12CCCCC2	13	·	·	·
C/C=C(/C)C(=O)O[C@@H]1[C@H](OC(=O)C=C(C)C)c2c(ccc3ccc(=O)oc23)OC1(C)C	-8	·	-8	-2
C[C@@H]1CN([C@H](C)CO)C(=O)c2cc(NS(=O)(=O)c3ccc(Cl)cc3)ccc2O[C@H]1CN(C)Cc1ccncc1	·	·	0	-1
COc1ccc2c(C)cc(SCC(=O)Nc3nsc(-c4ccc(C)cc4)n3)nc2c1	8	·	·	49*
CCOC(=O)N1Cc2cc3ccccc3nc2C1	·	-1	·	5
CCC(=O)c1ccc(N2CCN(C(=O)c3ccccc3)CC2)c(F)c1	9	0	-3	88*
C[C@H](CO)N1C[C@H](C)[C@@H](CN(C)C(=O)Nc2cccc3ccccc23)OCc2cnnn2CCCC1=O	·	·	-6	-3
C[C@@H]1CN([C@H](C)CO)C(=O)c2cc(NS(=O)(=O)c3ccc(F)cc3)ccc2O[C@H]1CN(C)C(=O)Nc1ccc(C(F)(F)F)cc1	·	·	-9	-2
C[C@@H]1CN([C@@H](C)CO)C(=O)c2cc(Br)cnc2O[C@H]1CN(C)Cc1cccnc1	·	·	36*!	0
C=C(C)CN(CC)c1nc(N)c2c(N)nc3c(c2c1C#N)CC(=O)N3C12CC3CC(CC(C3)C1)C2	62*	0	·	·
Nc1nc(Sc2ccc([N+](=O)[O-])c3nonc23)c2[nH]cnc2n1	·	36	·	72*
SMILES	UBC9 SUMO inh	NSD2 HMT inh	SIRT5 inh	CASP6 VEID inh
CSc1nc2ccc(Br)cc2[nH]1	1	-2	15*	·
Cn1c(=O)n(C)c2cc(NS(=O)(=O)c3ccc(Br)s3)ccc21	-7	-1	-5	-4
CCC(C(=O)Nc1ccc(C)cn1)c1ccccc1 (configuration not stated)	·	1	·	·
C[C@@H]1CN([C@H](C)CO)C(=O)Cc2cc(NC(=O)CCCCCC(=O)Nc3ccccc3N)ccc2O[C@@H]1CN(C)Cc1ccc(Oc2ccccc2)cc1	·	·	16*	-2
CC(c1ccon1)N(C)C(=O)c1cccc(OC2CCN(S(C)(=O)=O)CC2)c1 (configuration not stated)	·	-2	15*	0
Cc1cc(/C=C2\SC(=O)N(C)C2=O)c(C)n1-c1ccc(O)cc1	74*	2	0	2
Cc1ccc(-c2cnc3c(c2)C(=O)N([C@@H](C)CO)C[C@H](C)[C@H](CN(C)CC2CCOCC2)O3)cc1	·	·	1	-2
CN1c2ccc(-c3cccc(F)c3)cc2[C@@H]2[C@@H](CCN2C(=O)c2cccc(F)c2)[C@@H]1CO	·	·	-1	1
C[C@H]1CN([C@@H](C)CO)C(=O)c2cc(C#Cc3ccc(F)cc3)cnc2O[C@H]1CN(C)C(=O)Nc1ccc(F)cc1	·	·	-1	0

Screening data (PubChem)
